Test in all cases: log2 fold change, soluble protein after heating vs DMSO (PISA); higher = thermal stabilisation; K562 lysate, 10 uM; active = over 0.2 and 3.5 SD of the protein, either way, in both replicates (recomputed)
Compound in one assay: CCCS(=O)(=O)Nc1ccc(F)c(C(=O)c2c[nH]c3ncc(-c4ccc(Cl)cc4)cc23)c1F [vemurafenib]
The method, boiled down:
(§1)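 Thermal stability, expressed as log-two fold change relative to solvent controls, is given from duplicates. Crude K562 extract in PBS pH 7.4 with 1 mM MgCl2, at 1 mg/mL protein, was treated with 10 μM compound for 30 min and heated in aliquots for 3 min across 48°C-58°C. After pooling, adjustment to 0.5% NP-40 at 4°C and centrifugation at 21,000xg for 90 min, supernatant protein was measured by TMTpro 16plex LC-MS/MS with channel sums equalised.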

Compound in assay [1]: CCCS(=O)(=O)Nc1ccc(F)c(C(=O)c2c[nH]c3ncc(Cl)cc23)c1F
The method, boiled down:
as §1

Compound in another assay: CCN(CCCOc1ccc2c(Nc3cc(CC(=O)Nc4cccc(F)c4)[nH]n3)ncnc2c1)CCOP(=O)(O)O [barasertib]
The method, boiled down:
as §1

Compound in assay [2]: CC[C@@H]1C(=O)N(C)c2cnc(Nc3ccc(C(=O)NC4CCN(C)CC4)cc3OC)nc2N1C1CCCC1
The method in brief:
as §1

Compound in a further assay: CC[C@@H]1C(=O)N(C)c2cnc(Nc3ccc(C(=O)N[C@H]4CC[C@H](N5CCN(CC6CC6)CC5)CC4)cc3OC)nc2N1C(C)C [volasertib]
The method, boiled down: as §1

Compound in assay [3]: CCn1c(C(=O)N(C2CC2)C2CC2)cc2c3c(ncn3C)c(Nc3cc(C)n(C)n3)nc21
The method, boiled down: as §1

Compound in assay [4]: CCn1cc(-c2ccnc3[nH]c(-c4cccc(CN(C)C)c4)cc23)c(-c2ccc(NC(=O)N(C)C)cc2)n1
The method in brief:
as §1

Compound in assay [5]: CN1CCC(CNc2ccc3ncc(-c4cccc(OC(F)(F)F)c4)n3n2)CC1
The method, boiled down: as §1

Compound in the next assay: CN1CCN(CCOc2cc(OC3CCOCC3)c3c(Nc4c(Cl)ccc5c4OCO5)ncnc3c2)CC1 [saracatinib]
The method in brief:
as §1

Compound in the next assay: CN1CCN(c2nc(C3=C(c4c[nH]c5ccccc45)C(=O)NC3=O)c3ccccc3n2)CC1 [sotrastaurin]
The method in brief:
as §1

15 targets from the supplement of paper PMC10849652 can be followed below.

About 8,800 targets were measured; listed, in parts, are those with a hit and a random draw of the rest. About 0.5% of all pairs of compound and target were hits. Unmarked numbers belong to inactive results.

Sequence of UniProt Q7L523 (Q7L523 whole entry, looked up): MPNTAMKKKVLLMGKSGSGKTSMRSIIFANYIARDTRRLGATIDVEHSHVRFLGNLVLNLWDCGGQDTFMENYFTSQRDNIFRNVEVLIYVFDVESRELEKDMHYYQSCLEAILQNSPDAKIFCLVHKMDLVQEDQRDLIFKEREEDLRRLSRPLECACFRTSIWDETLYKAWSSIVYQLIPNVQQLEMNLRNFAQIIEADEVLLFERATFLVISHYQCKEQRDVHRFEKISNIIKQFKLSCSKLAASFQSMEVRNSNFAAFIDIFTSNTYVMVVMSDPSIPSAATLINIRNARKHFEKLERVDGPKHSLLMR
Sequence of UniProt Q6NUM9 (Q6NUM9 whole entry, looked up): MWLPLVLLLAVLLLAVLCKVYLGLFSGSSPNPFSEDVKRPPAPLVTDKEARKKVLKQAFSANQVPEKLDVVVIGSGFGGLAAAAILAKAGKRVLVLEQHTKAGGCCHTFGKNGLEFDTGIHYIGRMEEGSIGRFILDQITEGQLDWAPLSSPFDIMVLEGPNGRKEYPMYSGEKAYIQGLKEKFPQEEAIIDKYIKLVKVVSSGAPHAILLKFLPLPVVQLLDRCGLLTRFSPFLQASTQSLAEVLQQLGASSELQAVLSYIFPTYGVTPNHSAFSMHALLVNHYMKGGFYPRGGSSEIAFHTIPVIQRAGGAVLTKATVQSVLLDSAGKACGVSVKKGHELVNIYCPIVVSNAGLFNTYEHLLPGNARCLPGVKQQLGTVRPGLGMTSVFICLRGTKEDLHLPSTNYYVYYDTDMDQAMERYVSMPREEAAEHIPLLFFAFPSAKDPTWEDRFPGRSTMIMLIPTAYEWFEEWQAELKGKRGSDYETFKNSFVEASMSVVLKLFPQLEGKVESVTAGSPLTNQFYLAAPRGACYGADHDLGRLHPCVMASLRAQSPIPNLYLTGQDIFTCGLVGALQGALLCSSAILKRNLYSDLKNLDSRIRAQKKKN
Sequence of UniProt Q8IZV5 (Q8IZV5 whole entry, looked up): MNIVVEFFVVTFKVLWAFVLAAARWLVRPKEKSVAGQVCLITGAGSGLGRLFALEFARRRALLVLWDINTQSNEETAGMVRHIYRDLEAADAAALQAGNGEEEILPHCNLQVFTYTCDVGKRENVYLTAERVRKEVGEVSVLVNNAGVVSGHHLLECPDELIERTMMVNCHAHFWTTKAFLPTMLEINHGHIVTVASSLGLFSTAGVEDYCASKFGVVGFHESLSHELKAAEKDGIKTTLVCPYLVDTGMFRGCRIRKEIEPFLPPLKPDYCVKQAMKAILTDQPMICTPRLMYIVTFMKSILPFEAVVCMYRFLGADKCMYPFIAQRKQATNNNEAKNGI
Sequence of UniProt P28702 (P28702 whole entry, looked up): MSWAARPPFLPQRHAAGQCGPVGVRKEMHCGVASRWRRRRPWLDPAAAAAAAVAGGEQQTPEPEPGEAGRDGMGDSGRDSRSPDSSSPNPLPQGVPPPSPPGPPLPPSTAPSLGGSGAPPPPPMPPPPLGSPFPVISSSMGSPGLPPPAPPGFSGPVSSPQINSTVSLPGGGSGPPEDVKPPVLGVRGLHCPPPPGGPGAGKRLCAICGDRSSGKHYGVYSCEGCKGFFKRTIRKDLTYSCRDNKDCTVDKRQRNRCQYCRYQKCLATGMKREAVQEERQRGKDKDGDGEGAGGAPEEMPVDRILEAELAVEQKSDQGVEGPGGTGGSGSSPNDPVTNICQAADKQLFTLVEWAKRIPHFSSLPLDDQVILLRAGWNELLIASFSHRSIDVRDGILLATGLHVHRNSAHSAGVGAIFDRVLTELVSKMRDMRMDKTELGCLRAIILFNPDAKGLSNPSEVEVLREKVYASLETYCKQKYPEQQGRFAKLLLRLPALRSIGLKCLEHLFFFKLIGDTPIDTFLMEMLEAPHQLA
Sequence of UniProt P40938 (P40938 whole entry, looked up): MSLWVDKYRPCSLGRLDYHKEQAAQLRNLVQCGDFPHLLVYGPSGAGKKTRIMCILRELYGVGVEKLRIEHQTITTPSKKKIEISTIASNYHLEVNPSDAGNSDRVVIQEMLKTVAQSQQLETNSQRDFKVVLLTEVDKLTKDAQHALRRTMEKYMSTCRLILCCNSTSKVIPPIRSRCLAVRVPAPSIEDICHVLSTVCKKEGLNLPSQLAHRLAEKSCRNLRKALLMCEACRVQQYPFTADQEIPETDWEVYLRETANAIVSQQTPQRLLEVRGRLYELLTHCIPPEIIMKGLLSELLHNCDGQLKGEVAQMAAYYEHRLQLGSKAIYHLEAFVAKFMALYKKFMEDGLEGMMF
Sequence of UniProt Q96EE3 (Q96EE3 whole entry, looked up): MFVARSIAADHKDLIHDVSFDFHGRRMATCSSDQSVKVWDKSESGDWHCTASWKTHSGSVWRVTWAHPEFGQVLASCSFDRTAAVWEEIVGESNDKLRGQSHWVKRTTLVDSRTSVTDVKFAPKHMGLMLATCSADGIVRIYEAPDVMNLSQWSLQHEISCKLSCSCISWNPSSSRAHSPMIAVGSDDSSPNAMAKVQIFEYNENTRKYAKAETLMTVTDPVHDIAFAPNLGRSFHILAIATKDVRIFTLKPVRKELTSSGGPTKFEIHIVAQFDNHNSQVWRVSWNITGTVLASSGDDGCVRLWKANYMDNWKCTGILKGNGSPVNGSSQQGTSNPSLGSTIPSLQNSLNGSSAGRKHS
Sequence of UniProt Q9UKL0 (Q9UKL0 whole entry, looked up): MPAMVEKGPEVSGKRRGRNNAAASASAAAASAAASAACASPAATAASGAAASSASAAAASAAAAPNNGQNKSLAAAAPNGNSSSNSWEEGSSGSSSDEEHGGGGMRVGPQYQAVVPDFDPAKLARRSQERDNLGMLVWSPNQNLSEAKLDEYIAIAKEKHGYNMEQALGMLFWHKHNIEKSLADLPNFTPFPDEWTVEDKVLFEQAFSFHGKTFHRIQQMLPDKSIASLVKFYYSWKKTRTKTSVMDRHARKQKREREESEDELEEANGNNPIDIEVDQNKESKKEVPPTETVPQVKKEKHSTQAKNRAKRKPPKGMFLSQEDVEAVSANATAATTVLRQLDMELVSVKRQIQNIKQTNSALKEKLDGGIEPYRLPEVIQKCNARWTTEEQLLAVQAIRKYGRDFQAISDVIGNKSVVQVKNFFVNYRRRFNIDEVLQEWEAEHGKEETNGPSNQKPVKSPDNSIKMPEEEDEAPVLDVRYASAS
Sequence of UniProt P78406 (P78406 whole entry, looked up): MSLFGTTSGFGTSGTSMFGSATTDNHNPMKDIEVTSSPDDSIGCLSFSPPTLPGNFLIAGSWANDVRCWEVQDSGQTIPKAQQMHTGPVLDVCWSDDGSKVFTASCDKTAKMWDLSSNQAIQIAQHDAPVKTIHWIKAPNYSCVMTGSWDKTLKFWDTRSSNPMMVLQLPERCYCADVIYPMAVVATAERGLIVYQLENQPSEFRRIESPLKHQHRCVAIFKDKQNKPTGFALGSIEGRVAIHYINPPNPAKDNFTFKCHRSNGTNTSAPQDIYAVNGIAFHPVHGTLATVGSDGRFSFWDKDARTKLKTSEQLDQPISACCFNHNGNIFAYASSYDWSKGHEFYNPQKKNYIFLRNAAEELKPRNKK
Sequence of UniProt P38159 (P38159 whole entry, looked up): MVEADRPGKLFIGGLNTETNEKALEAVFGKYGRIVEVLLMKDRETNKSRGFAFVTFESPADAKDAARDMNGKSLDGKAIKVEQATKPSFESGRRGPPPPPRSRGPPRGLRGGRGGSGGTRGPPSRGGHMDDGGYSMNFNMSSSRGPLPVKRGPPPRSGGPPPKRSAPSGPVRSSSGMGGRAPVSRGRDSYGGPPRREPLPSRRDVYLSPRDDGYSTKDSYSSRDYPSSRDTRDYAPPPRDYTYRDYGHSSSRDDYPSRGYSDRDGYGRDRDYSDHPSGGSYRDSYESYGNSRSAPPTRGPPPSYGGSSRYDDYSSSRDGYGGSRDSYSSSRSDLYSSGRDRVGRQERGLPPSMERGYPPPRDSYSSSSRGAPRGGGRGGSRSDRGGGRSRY
Sequence of UniProt O15541 (O15541 whole entry, looked up): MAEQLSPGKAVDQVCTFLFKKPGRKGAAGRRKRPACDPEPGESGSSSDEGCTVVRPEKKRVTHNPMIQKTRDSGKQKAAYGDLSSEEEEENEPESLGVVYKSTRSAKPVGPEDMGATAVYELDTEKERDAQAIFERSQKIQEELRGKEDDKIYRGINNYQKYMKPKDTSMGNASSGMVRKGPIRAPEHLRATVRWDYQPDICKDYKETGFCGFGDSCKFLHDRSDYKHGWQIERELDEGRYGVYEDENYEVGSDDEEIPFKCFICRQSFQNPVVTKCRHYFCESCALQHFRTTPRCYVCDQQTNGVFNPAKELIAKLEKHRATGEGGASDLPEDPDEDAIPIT
Sequence of UniProt Q9BRS2 (Q9BRS2 whole entry, looked up): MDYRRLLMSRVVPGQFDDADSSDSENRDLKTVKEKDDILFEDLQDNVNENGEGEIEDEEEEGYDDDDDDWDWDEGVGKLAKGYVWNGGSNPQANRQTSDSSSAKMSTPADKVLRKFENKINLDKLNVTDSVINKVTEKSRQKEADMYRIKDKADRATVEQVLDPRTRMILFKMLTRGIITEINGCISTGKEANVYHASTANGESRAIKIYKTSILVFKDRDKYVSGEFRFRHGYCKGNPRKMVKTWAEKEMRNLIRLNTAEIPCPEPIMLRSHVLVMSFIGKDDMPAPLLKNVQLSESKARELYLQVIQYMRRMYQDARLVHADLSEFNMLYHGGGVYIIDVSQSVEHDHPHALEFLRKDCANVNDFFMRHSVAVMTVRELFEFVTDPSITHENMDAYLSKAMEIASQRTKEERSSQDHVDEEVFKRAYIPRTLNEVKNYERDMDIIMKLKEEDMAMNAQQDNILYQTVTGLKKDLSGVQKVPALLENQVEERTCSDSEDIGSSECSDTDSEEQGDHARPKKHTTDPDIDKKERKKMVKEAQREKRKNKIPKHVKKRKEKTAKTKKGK
Sequence of UniProt P31949 (P31949 whole entry, looked up): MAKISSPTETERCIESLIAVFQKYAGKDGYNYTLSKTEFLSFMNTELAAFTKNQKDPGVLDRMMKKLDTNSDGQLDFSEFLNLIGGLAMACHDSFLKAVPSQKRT

Take RFC3 (UniProt P40938): the log2 fold change with vemurafenib was 0.021; in assay [1], 0.025; with barasertib, 0.046; in [2], -0.033; with volasertib it was -0.065; in assay [3], 0.013. Moreover, the log2 fold change in assay [4] is 0.133; in assay [5] it was 0.001; with saracatinib, 0.001; with sotrastaurin it was 0.039.

Consider RCOR1 (UniProt Q9UKL0), for which the log2 fold change in the assay with vemurafenib is 0.028; in [1] it was -0.03; with barasertib it was 0.108; in assay [2], -0.008; with volasertib it was 0.003; in assay [3] it was -0.001. Moreover, the log2 fold change is -0.071 in assay [4], 0.017 in assay [5], 0.001 in the assay with saracatinib and 0.004 with sotrastaurin.

In the case of RAE1 (UniProt P78406), the log2 fold change was -0.017 with vemurafenib; -0.021 in [1]; -0.051 in the assay with barasertib; 0.04 in assay [2]; -0.081 in the assay with volasertib; 0.018 in [3]. Also, the log2 fold change in [4] was -0.355 (active); in assay [5], 0.131; with saracatinib it was 0.039; in the assay with sotrastaurin, 0.044.

As to RETSAT (UniProt Q6NUM9), the log2 fold change with vemurafenib is 0.115; in assay [1], 0.039; with barasertib, 0.076; in assay [2], 0; with volasertib, -0.087; in assay [3], -0.297. The log2 fold change in assay [4] was -0.318; in assay [5], 0.116; in the assay with saracatinib, 0.108; with sotrastaurin, -0.119.

As for SEH1L isoform 1 (UniProt Q96EE3), the log2 fold change with vemurafenib is -0.029; in assay [1] it was -0.001; with barasertib, 0.004; in [2], 0.069; with volasertib, 0.216 (active); in assay [3], -0.015. For the same target, the log2 fold change in assay [4] was -0.022; in [5], 0.021; with saracatinib it was -0.005; with sotrastaurin it was -0.01.

As to RRAGA (UniProt Q7L523), the log2 fold change in the assay with vemurafenib is 0.111; in assay [1] it was 0.092; with barasertib, -0.004; in assay [2], 0.014; with volasertib it was 0.042; in [3], 0.139. For the same target, the log2 fold change in [4] was -0.011; in assay [5] it was 0.051; in the assay with saracatinib, 0.081; with sotrastaurin, -0.014.

With RPS4X (UniProt P62701), the log2 fold change in the assay with vemurafenib is 0.001; in [1], -0.014; with barasertib, -0.033; in [2] it was 0.001; with volasertib it was -0.007; in [3], -0.025. Besides, the log2 fold change in assay [4] is 0.242 (active); in assay [5] it was -0.059; with saracatinib, -0.016; in the assay with sotrastaurin it was -0.009.

On to RDH10 (UniProt Q8IZV5), for which the log2 fold change with vemurafenib was 0.054; in [1], 0.032; with barasertib, 0.027; in assay [2] it was -0.011; in the assay with volasertib, 0.035; in [3], -0.072. For the same target, the log2 fold change is -0.067 in assay [4], 0.062 in assay [5], -0.035 in the assay with saracatinib and -0.006 with sotrastaurin.

S100A11 (UniProt P31949): the log2 fold change with vemurafenib was 0.005; in assay [1], -0.015; in the assay with barasertib, 0.008; in assay [2], 0.037; in the assay with volasertib, 0.098; in [3] it was 0.004. Besides, the log2 fold change in assay [4] is -0.008; in [5], -0.052; with saracatinib, 0.023; in the assay with sotrastaurin, -0.036.

For the target RXRB isoform 3 (UniProt P28702), the log2 fold change with vemurafenib is 0.028; in assay [1], 0.136; with barasertib it was 0.106; in assay [2], 0.008; in the assay with volasertib, -0.125; in [4] it was -0.008. Also, the log2 fold change in assay [5] was -0.089; with saracatinib it was -0.048; with sotrastaurin it was -0.051.

For the target RIOK1 (UniProt Q9BRS2), the log2 fold change in the assay with vemurafenib was 0.021; in [1], 0.023; with barasertib it was 0.001; in [2], 0.02; with volasertib, -0.093; in assay [3] it was 0.004. Further, the log2 fold change is 0.017 in assay [4], 0.057 in assay [5], 0.032 with saracatinib and 0.001 with sotrastaurin.

Take RBBP7 isoform 2 (UniProt Q16576): the log2 fold change with vemurafenib is -0.064; in assay [1], -0.007; in the assay with barasertib, -0.042; in assay [2], -0.057; in the assay with volasertib, 0.022; in [3] it was 0.047. For the same target, the log2 fold change in assay [4] is -0.274 (active); in assay [5] it was 0.088; with saracatinib, 0.001; in the assay with sotrastaurin it was 0.032.

For the target RAD54L2 (UniProt Q9Y4B4), the log2 fold change in the assay with vemurafenib was 0.159; in assay [1] it was 0.081; with barasertib it was -0.032; in assay [2], -0.201; in the assay with volasertib, -0.072; in assay [4], -0.149. Also, the log2 fold change in [5] is 0; with saracatinib it was 0.078; in the assay with sotrastaurin it was -0.061.

With RNF113A (UniProt O15541), the log2 fold change in the assay with vemurafenib is 0.021; in assay [1] it was -0.012; in the assay with barasertib it was -0.042; in assay [2], 0.04; with volasertib it was 0.009; in [3], -0.056. The log2 fold change was -0.021 in [4], 0.017 in [5], 0.031 with saracatinib and -0.056 with sotrastaurin.

RBMX (UniProt P38159): the log2 fold change with vemurafenib was -0.058; in [1] it was 0.013; in the assay with barasertib it was -0.026; in assay [2], -0.012; in the assay with volasertib, -0.02; in [3], 0.067. In addition, the log2 fold change was -0.007 in assay [4], 0.009 in assay [5], -0.031 with saracatinib and -0.014 in the assay with sotrastaurin.
